# Records with an inconclusive call do not appear. Where a call stands in place of a potency, no number is given. More than one record can exist for a structure, and the calls need not agree. Calls of active or inactive are those of the source. Calls come from the whole dose curve.
# Biological target: Beta-2 adrenergic receptor (Homo sapiens) (UniProt P07550)
# Assay: Adrenergic beta2 receptor (ADRB2) small molecule agonists, cell-based qHTS assay (AID 1963593);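 for activation: CHO cells stably overexpressing human ADRB2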
# Outline: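 CHO cells stably over-expressing ADRB2 were plated overnight at 37C, then dosed with compounds plus a stimulation mix containing 100uM IBMX and 25uM Ro-20-1724 for 0.5hr at room temperature. cAMP was measured by HTRF competition, 1hr.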
# Potency is the fitted concentration of half-maximal effect.
# Beta-2 adrenergic receptor (Homo sapiens), sequence (P07550 whole entry, looked up): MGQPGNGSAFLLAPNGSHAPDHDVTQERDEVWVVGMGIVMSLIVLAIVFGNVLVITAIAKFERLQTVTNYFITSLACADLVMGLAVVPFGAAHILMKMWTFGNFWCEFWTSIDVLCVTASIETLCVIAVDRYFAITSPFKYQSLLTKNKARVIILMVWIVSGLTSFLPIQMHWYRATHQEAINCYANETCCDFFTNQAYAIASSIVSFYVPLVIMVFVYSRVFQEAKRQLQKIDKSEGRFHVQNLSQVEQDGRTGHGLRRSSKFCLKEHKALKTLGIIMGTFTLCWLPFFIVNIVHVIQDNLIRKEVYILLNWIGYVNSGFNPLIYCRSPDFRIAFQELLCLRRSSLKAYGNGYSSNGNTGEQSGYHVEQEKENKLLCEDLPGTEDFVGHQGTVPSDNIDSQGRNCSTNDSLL
Compound,Potency,activation
O=C1OC(CN2CCOCC2)CN1/N=C/c1ccc([N+](=O)[O-])o1 (stereo not drawn),inactive,
NC(=O)Nc1ccccc1,inactive,
CCCCCCCCCCCCCCCC(=O)NCCO,inactive,
O=C(c1ccccc1O)c1ccccc1O,inactive,
COc1ccc(C(=O)CC(=O)c2ccc(C(C)(C)C)cc2)cc1,inactive,
CC(C)(C)c1cc(C(C)(C)C)c(O)c(C(C)(C)C)c1,inactive,
C[N+](C)(C)CC[N+]1(C)Cc2c(Cl)c(Cl)c(Cl)c(Cl)c2C1,inactive,
Cc1ccc(NC(=O)N(C)C)cc1NC(=O)N(C)C,inactive,
CC(C)c1cccc(O)c1,inactive,
CCc1ccc(Br)cc1,inactive,
COc1cc(C)c(Cc2cnc(N)nc2N)cc1OC,inactive,
Nc1ccc(N=Nc2ccccc2)c(N)n1,inactive,
NC(=O)Nc1ccc(Cl)cc1,inactive,
NC(=O)NS(=O)(=O)c1ccc(Cl)cc1,inactive,
C#CC(C)(O)CC(C)C (stereo not drawn),inactive,
CCOC(=O)C(C)C(C)=O (stereo not drawn),inactive,
O=S(=O)(O)CC(O)CCl (stereo not drawn),inactive,
Cc1cccc(N)n1,inactive,
CC(=O)c1cccc([N+](=O)[O-])c1,inactive,
C=CC(=O)OCCN(CC)CC,inactive,
CN(C)c1ccc(Cc2ccc(N(C)C)cc2)cc1,inactive,
CCCOC(C)=O,inactive,
O=C(CCN1CCN(CCO)CC1)N1c2ccccc2Sc2ccc(C(F)(F)F)cc21,inactive,
Cc1ccc(-c2ccccc2)cc1,inactive,
CCC(=O)OC(C)(C)C1CC=C(C)CC1 (stereo not drawn),inactive,

Compound,Potency,activation
COc1ccc2cccc(CCNC(C)=O)c2c1,inactive,
CCCCC/C=C/C=C/C=O,inactive,
NC[C@H]1O[C@H](O[C@H]2[C@H](O)[C@@H](O[C@H]3O[C@H](CO)[C@@H](O)[C@H](N)[C@H]3O)[C@H](N)C[C@@H]2N)[C@H](N)[C@@H](O)[C@@H]1O,,1.3% [at 19 µM] (inactive)
Nc1c(Br)cc([N+](=O)[O-])cc1Br,inactive,
Cc1cc(C)c(C)c(O)c1,inactive,
N#C[C@@H]1C[C@@H]2C[C@@H]2N1C(=O)[C@@H](N)C12CC3CC(CC(O)(C3)C1)C2,inactive,
C=CC(=O)OCCOC1C2CCC1C1CC=CC12 (stereo not drawn),,-22.8% [at 19 µM] (inactive)
CCCCCC(CC)OC(=O)CCCOc1ccc(Cl)cc1Cl (stereo not drawn),inactive,
OC[C@H]1O[C@@H](O[C@H]2[C@H](O)[C@@H](O)[C@H](O)O[C@@H]2CO)[C@H](O)[C@@H](O)[C@H]1O,inactive,
CCCCC(O)/C=C(C)/C=C/C=C/C(=O)N1CCCC1=O (stereo not drawn),inactive,
Nc1cc([N+](=O)[O-])ccc1O,inactive,
CN1CCCC1,inactive,
CCn1cc(C(=O)O)c(=O)c2cc3c(cc21)OCO3,inactive,
O=S(=O)(O)c1cc(O)c(O)c(S(=O)(=O)O)c1,inactive,
CO/N=C(/C(=O)N[C@@H]1C(=O)N2C(C(=O)O)=C(COC(N)=O)CS[C@H]12)c1ccco1,inactive,
CC(C)=CCC/C(C)=C/C(=O)O,inactive,
C=C(C)C(=O)OCCCCCCOC(=O)C(=C)C,inactive,
CCCCCCCCC(=O)OCC,inactive,
CCC(C)C1CCCCC1=O (stereo not drawn),inactive,
C[C@@H](O)[C@H]1C(=O)N2C(C(=O)O)=C([C@H]3CCCO3)S[C@H]12,inactive,
ON=C1CCCCC1,inactive,
O=C1NC(c2ccccc2)(c2ccccc2)C(=O)N1COP(=O)(O)O,inactive,
O=C1C=CC(=O)O1,inactive,
NCCC(O)(P(=O)(O)O)P(=O)(O)O,inactive,
C1C[C@@H]2[C@H]3CC[C@H](C3)[C@@H]2C1,inactive,

Compound,Potency,activation
CCC(CC)C(C)CCOC(C)=O (stereo not drawn),inactive,
N#CC1(O)CCCCC1,inactive,
CCOC(=O)c1ccc(O)c(O)c1,inactive,
CC(=O)OCCOCCOCCOC(C)=O,53.8 µM (active) and inactive,
C=CCCCCCCCCO,inactive,
C=CC(C)(O)CC/C=C(\C)CCC=C(C)C (stereo not drawn),inactive,
C/C(=C(\CCO)SS/C(CCO)=C(\C)N(C=O)Cc1cnc(C)nc1N)N(C=O)Cc1cnc(C)nc1N,inactive,
O=C1C(O)=C(O)C(=O)C(O)=C1O,inactive,
O=C(O)c1ccc(OCCCOc2ccc(C(=O)O)cc2)cc1,inactive,
CC1=CC(C)C(C=O)CC1 (stereo not drawn),inactive,
C[Si](C)O[Si](C)C,inactive,
Nc1ncnc2c1ncn2Cc1c(F)cccc1Cl,inactive,
O=C(O)/C=C/c1ccc(Cn2ccnc2)cc1,inactive,
CCCCN(CCO)CCO,inactive,
CC1(C)Oc2ccc(C#N)cc2[C@@H](N2CCCC2=O)[C@@H]1O,inactive,
O=C(O)[C@@H]1[C@H]2C[C@H]3c4[nH]c5ccccc5c4CCN3C[C@@H]2CC[C@@H]1O,inactive,
O=C(O)c1cccc(C[C@@H]2COc3ccc(OCc4nc5cc(F)ccc5s4)cc3[C@@H]2O)c1,inactive,
NCCNCCO,inactive,
CCC(O)CO (stereo not drawn),inactive,
CC(C)C1CCC(O)CC1 (stereo not drawn),inactive,
CC(C)CC(O)CC(C)C,inactive,
Nc1cccc2c1CN(C1CCC(=O)NC1=O)C2=O (stereo not drawn),inactive,
CC(C)c1cccc(C(C)C)c1N,inactive,
